Compounds without any hit were thinned out: in the full panel of roughly 79,000, 15% have a hit. Unmarked numbers belong to inactive results. Active and inactive are the calls of the source. Cut-off read from the data, not from the text of the source: active = growth inhibition above about 70%; inactive = the rest.

A short description of test [1]: NCI Yeast Anticancer Drug Screen. Data for the rad50 strain (AID 155).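 Note: 0% = growth of vehicle-only cultures of the same strain.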 The following applies: S. cerevisiae rad50 strain growth inhibition, active compounds read high. The method in brief: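 Inhibition values express reduced yeast growth in compound-treated cultures relative to vehicle-treated controls.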
Test [2] can be described thus: NCI Yeast Anticancer Drug Screen. Data for the mec2-1 strain (AID 157). The following applies: S. cerevisiae mec2-1 strain, active compounds read high. The method in brief: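 Each compound was tested on mec2-1 yeast, a strain altered in DNA damage repair or cell cycle control. Growth inhibition is reported relative to vehicle.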
Test [3] in a line: NCI Yeast Anticancer Drug Screen. Data for the sgs1 mgt1 strain (AID 161).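 Note: 0% = growth of cultures given vehicle only.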 The following applies: S. cerevisiae sgs1 mgt1 strain, active compounds read high. The method in brief: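 Test agents were incubated with a DNA-repair-mutant yeast strain. Growth was then read and compared against vehicle-treated controls.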
Test [4] in a line: NCI Yeast Anticancer Drug Screen. Data for the cln2 rad14 strain (AID 165).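 Note: 0% = growth equal to vehicle treated cultures.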 The following applies: S. cerevisiae cln2 rad14 strain, active compounds read high. The method in brief:
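Test compounds were added to cln2 rad14 yeast cultures; inhibition of growth was then determined by comparison with vehicle treatment.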

Test [5] can be described thus: NCI Yeast Anticancer Drug Screen. Data for the bub3 strain (AID 167). The following applies: S. cerevisiae bub3 mutant strain, active compounds read high. An outline of the steps: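 Steps: expose the mutant yeast strain to compound; grow alongside vehicle-treated cultures; measure growth; express inhibition against the vehicle cultures.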
A short description of test [6]: NCI Yeast Anticancer Drug Screen. Data for the mlh1 rad18 strain (AID 175). The following applies: S. cerevisiae mlh1 rad18 strain growth inhibition, active compounds read high. The method in brief: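 Inhibition values reflect reduced growth of mutant yeast versus vehicle-treated controls following compound exposure; the mutations affect DNA damage repair.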
[7] abbreviates: at 5.0 µM (retest, dose inferred, filed as 0.5).
Setting [8] is: at 50.0 µM (retest, dose inferred, filed as 5.0).

For the compound `O=[N+]([O-])c1ccc(/C=N/NC2=CS(=O)(=O)C=C2)cc1`, the growth inhibition in test [1] (setting [7]) is 0%; in test [1] (setting [8]), 17%; in test [1] (at 50.0 µM) it was 0.8%; in test [2] (setting [7]), -2%; in test [2] (setting [8]), 0%; in test [2] (at 50.0 µM), 2.45%. The growth inhibition in test [3] (setting [7]) is -5%; in test [3] (setting [8]), 1%; in test [3] (at 50.0 µM), 8.4%; in test [4] (setting [7]), -2%; in test [4] (setting [8]) it was 0%; in test [4] (at 50.0 µM), 38%. Also, the growth inhibition in test [5] (setting [7]) is -4%; in test [5] (setting [8]), 5%; in test [5] (at 50.0 µM), 16.7%; in test [6] (setting [7]) it was -4%; in test [6] (setting [8]), 2%; in test [6] (at 50.0 µM) it was 1.1%.

As for `Nc1ccc(C(=O)Oc2cccccc2=O)cc1`, the growth inhibition in test [1] (setting [7]) was 3%; in test [1] (setting [8]), 36%; in test [1] (at 50.0 µM) it was 82% (active); in test [2] (setting [7]) it was 2%; in test [2] (setting [8]) it was 32%; in test [2] (at 50.0 µM) it was 42.9%. For the same compound, the growth inhibition is 7% in test [3] (setting [7]); 52% in test [3] (setting [8]); 91.5% (active) in test [3] (at 50.0 µM); 3% in test [4] (setting [7]); 20% in test [4] (setting [8]); 16.1% in test [4] (at 50.0 µM). The growth inhibition in test [5] (setting [7]) was -1%; in test [5] (setting [8]), 32%; in test [5] (at 50.0 µM), 77.2% (active); in test [6] (setting [7]) it was 4%; in test [6] (setting [8]) it was 78% (active); in test [6] (at 50.0 µM), 95.4% (active).

Regarding `CN(C)CCC(=O)c1ccco1`, the growth inhibition in test [1] (setting [7]) was 6%; in test [1] (setting [8]) it was 85% (active); in test [1] (at 50.0 µM), 86.1% (active); in test [2] (setting [7]) it was 13%; in test [2] (setting [8]), 93% (active); in test [2] (at 50.0 µM), 94% (active). Further, the growth inhibition in test [3] (setting [7]) is 25%; in test [3] (setting [8]), 87% (active); in test [3] (at 50.0 µM), 93.3% (active); in test [4] (setting [7]), 10%; in test [4] (setting [8]), 89% (active); in test [4] (at 50.0 µM) it was 93.5% (active). Further, the growth inhibition in test [5] (setting [7]) was -3%; in test [5] (setting [8]), 39%; in test [5] (at 50.0 µM) it was 70.2% (active); in test [6] (setting [7]), 13%; in test [6] (setting [8]), 92% (active); in test [6] (at 50.0 µM) it was 95.3% (active).

As for `CC(C)(C)C1=CC(=CC=C2C=CN(CCO)C=C2)C=C(C(C)(C)C)C1=O`, the growth inhibition in test [1] (setting [7]) was -2%; in test [1] (setting [8]), 98% (active); in test [1] (at 50.0 µM), 29.1%; in test [2] (setting [7]), 0%; in test [2] (setting [8]) it was 28%; in test [2] (at 50.0 µM) it was 35.5%. For the same compound, the growth inhibition in test [3] (setting [7]) is -3%; in test [3] (setting [8]), 51%; in test [3] (at 50.0 µM), 24.6%; in test [4] (setting [7]), 0%; in test [4] (setting [8]), 60%; in test [4] (at 50.0 µM), 31.8%. The growth inhibition was -5% in test [5] (setting [7]); 28% in test [5] (setting [8]); 31.6% in test [5] (at 50.0 µM); -6% in test [6] (setting [7]); 73% (active) in test [6] (setting [8]); 97% (active) in test [6] (at 50.0 µM).

For the compound `CC1SC(c2ccc(Cl)cc2)N2C(=O)C(C)SC(c3ccc(Cl)cc3)N2C1=O` (stereo not given), the growth inhibition in test [1] (setting [7]) is 84% (active); in test [1] (setting [8]), 91% (active); in test [1] (at 50.0 µM), 71% (active); in test [2] (setting [7]), 53%; in test [2] (setting [8]) it was 91% (active); in test [2] (at 50.0 µM), 27.1%. Also, the growth inhibition in test [3] (setting [7]) was 85% (active); in test [3] (setting [8]) it was 95% (active); in test [3] (at 50.0 µM), 30.9%; in test [4] (setting [7]), 84% (active); in test [4] (setting [8]), 93% (active); in test [4] (at 50.0 µM), 52.6%. Besides, the growth inhibition is 79% (active) in test [5] (setting [7]); 94% (active) in test [5] (setting [8]); 26.1% in test [5] (at 50.0 µM); 74% (active) in test [6] (setting [7]); 90% (active) in test [6] (setting [8]); 60% in test [6] (at 50.0 µM).

Take `CCO/N=C1\CCCCC1SS(=O)(=O)O` (stereo not given): the growth inhibition in test [1] (setting [7]) was -5%; in test [1] (setting [8]), 11%; in test [1] (at 50.0 µM), 40.5%; in test [2] (setting [7]) it was 7%; in test [2] (setting [8]), 17%; in test [2] (at 50.0 µM), -14.1%. In addition, the growth inhibition in test [3] (setting [7]) was -6%; in test [3] (setting [8]), 20%; in test [3] (at 50.0 µM), 31.8%; in test [4] (setting [7]) it was 0%; in test [4] (setting [8]) it was 7%; in test [4] (at 50.0 µM), 15.2%. For the same compound, the growth inhibition in test [5] (setting [7]) is 5%; in test [5] (setting [8]) it was 22%; in test [5] (at 50.0 µM) it was 8.2%; in test [6] (setting [7]), -1%; in test [6] (setting [8]), 4%; in test [6] (at 50.0 µM), 31.9%.

Take `CC(=O)c1c(O)c2cccc3c2n(c1=O)CCC3`: the growth inhibition was 26% in test [1] (setting [7]); 99% (active) in test [1] (setting [8]); 97.2% (active) in test [1] (at 50.0 µM); -13% in test [2] (setting [7]); 99% (active) in test [2] (setting [8]); 91.6% (active) in test [2] (at 50.0 µM). The growth inhibition was 4% in test [3] (setting [7]); 98% (active) in test [3] (setting [8]); 94.9% (active) in test [3] (at 50.0 µM); 3% in test [4] (setting [7]); 98% (active) in test [4] (setting [8]); 71.3% (active) in test [4] (at 50.0 µM). Further, the growth inhibition is -2% in test [5] (setting [7]); 99% (active) in test [5] (setting [8]); 84.4% (active) in test [5] (at 50.0 µM); 11% in test [6] (setting [7]); 98% (active) in test [6] (setting [8]); 95.3% (active) in test [6] (at 50.0 µM).

As for `Cc1ccc(S(=O)(=O)NNc2nc(N3CCOCC3)nc(N3CCOCC3)n2)cc1`, the growth inhibition in test [1] (setting [7]) was 1%; in test [1] (setting [8]) it was -4%; in test [1] (at 50.0 µM), 28.1%; in test [2] (setting [7]) it was 2%; in test [2] (setting [8]), 2%; in test [2] (at 50.0 µM), 15.4%. Further, the growth inhibition in test [3] (setting [7]) was 10%; in test [3] (setting [8]) it was 6%; in test [3] (at 50.0 µM) it was 63%; in test [4] (setting [7]), 3%; in test [4] (setting [8]) it was -8%; in test [4] (at 50.0 µM) it was 70.6% (active). Also, the growth inhibition is -1% in test [5] (setting [7]); -1% in test [5] (setting [8]); 17.9% in test [5] (at 50.0 µM); 0% in test [6] (setting [7]); -4% in test [6] (setting [8]); 26.3% in test [6] (at 50.0 µM).

With `COc1ccc(I)c(C=NC2CCCCC2)c1C`, the growth inhibition in test [1] (setting [7]) is 41%; in test [1] (setting [8]) it was 94% (active); in test [1] (at 50.0 µM), 97.2% (active); in test [2] (setting [7]) it was 16%; in test [2] (setting [8]) it was 82% (active); in test [2] (at 50.0 µM) it was 91.5% (active). Also, the growth inhibition in test [3] (setting [7]) is 41%; in test [3] (setting [8]) it was 92% (active); in test [3] (at 50.0 µM) it was 99% (active); in test [4] (setting [7]) it was 1%; in test [4] (setting [8]), 88% (active); in test [4] (at 50.0 µM), 41.8%. In addition, the growth inhibition is 35% in test [5] (setting [7]); 94% (active) in test [5] (setting [8]); 89.4% (active) in test [5] (at 50.0 µM); 27% in test [6] (setting [7]); 93% (active) in test [6] (setting [8]); 94.7% (active) in test [6] (at 50.0 µM).

Take `CCN(CC)c1ccc(NC(C(=O)c2ccc(Cl)cc2)c2ccc(Cl)cc2)cc1` (stereo not given): the growth inhibition in test [1] (setting [7]) was -7%; in test [1] (setting [8]), -10%; in test [1] (at 50.0 µM), 91.3% (active); in test [2] (setting [7]) it was -2%; in test [2] (setting [8]), -10%; in test [2] (at 50.0 µM) it was 91.2% (active). The growth inhibition in test [3] (setting [7]) was -6%; in test [3] (setting [8]) it was -9%; in test [3] (at 50.0 µM), 96.2% (active); in test [4] (setting [7]) it was 2%; in test [4] (setting [8]), -11%; in test [4] (at 50.0 µM), 93.3% (active). The growth inhibition is -1% in test [5] (setting [7]); 8% in test [5] (setting [8]); 86.3% (active) in test [5] (at 50.0 µM); -2% in test [6] (setting [7]); -8% in test [6] (setting [8]); 95.6% (active) in test [6] (at 50.0 µM).

The record behind these values is PubChem BioAssay (NCI).
